From publication PMC5540273 (PLoS ONE, 2017)
Several values for one entry are separate records, joined by “and”; a condition that tells them apart may be missing. Equal entries are not always repeated. Where two headings read alike, the source gives them in different places.

Tests used:
MYO3B = details: concentration: 1 μM, replicates: in singlicate; n = 1
NDR1 = tested on: T1, NDR1; details: concentration: 1 μM, replicates: in singlicate, n = 1
T1 construct: gene STK38

NDR2 = details: concentration: 1 μM, replicates: in singlicate, n = 1
NEK10 = details: concentration: 1 μM, replicates: in singlicate, n = 1
NEK11 = details: concentration: 1 μM, replicates: in singlicate, n = 1
NEK1 = details: concentration: 1 μM, replicates: in singlicate, n = 1
NEK2 = details: concentration: 1 μM, replicates: in singlicate; n = 1
NEK3 = details: concentration: 1 μM, replicates: in singlicate, n = 1
NEK4 = details: concentration: 1 μM, replicates: in singlicate; n = 1
NEK5 = details: concentration: 1 μM, replicates: in singlicate, n = 1
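Also: KINOMEscan kinase panel screen.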

Row | SMILES | %Inh (MYO3B) | %Inh (NDR1) | %Inh (NDR2) | %Inh (NEK10) | %Inh (NEK11) | %Inh (NEK1) | %Inh (NEK2) | %Inh (NEK3) | %Inh (NEK4) | %Inh (NEK5) | %Inh (NDR1; 1 µM) | %Inh (NDR2; 1 µM) | %Inh (NEK10; 1 µM) | %Inh (NEK11; 1 µM) | %Inh (NEK1; 1 µM) | %Inh (NEK3; 1 µM) | %Inh (NEK5; 1 µM)
1 | O=C(Nc1cccc(-c2nn3ncccc3c2-c2ccnc(Nc3cccc(C(F)(F)F)c3)n2)c1)c1c(F)cccc1F [GSK299495] | 4% | 0% | 0% | 17% | 19% | 0% | 0% | 11% | 0% | 13% |  |  |  |  |  |  | 
2 | COCCNC(=O)c1ccc(-c2cc(C(=O)NC3CC3)cc(F)c2C)cc1 [GW868318] | 24% | 33% | 21% | 3% | 27% | 0% | 0% | 26% | 14% | 8% |  |  |  |  |  |  | 
3 | [2H]C([2H])(c1cccc(C(F)(F)F)c1C)n1ccn2c(=O)nc(N3CCOCC3)cc12 [GSK2336394] | 0% | 0% | 0% | 7% | 0% | 0% | 0% | 1% | 27% | 4% |  |  |  |  |  |  | 
4 | NCCNS(=O)(=O)c1ccc(-c2ccnc3[nH]ccc23)cc1 [GSK977617] | 0% |  |  |  |  |  | 0% |  | 0% |  | 70% and 58% | 77% and 60% | 69% and 53% | 24% and 0% | 62% and 44% | 14% and 0% | 44% and 25%
